Laboratory results as given in PubChem BioAssay AID1159580 (chemical genetic matrix, 2015).
Several values for one entry are separate records, joined by “and”; a condition that tells them apart may be missing. Identical values can stand only once. The campaign covered roughly 5,500 compounds. About 2,000 (36%) were called active. Another 18% or so got no clear call; they are omitted. Rule as the data show it: active = normalized growth mostly below about 0.91 (no sharp cut-off); inconclusive = no clear call, values can overlap the other calls; inactive = mostly above about 0.92. This is one part of the list.

Experiment: chemical genetic growth profiling, strain panel (AID 1159580);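 also: tested at 20 µM; growth read once vehicle control cultures reached saturation at 30 °C; 1 = growth at the plate median or of vehicle wells; lower values mean less growth of the strain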
Settings: S. cerevisiae deletion strains, growth OD

Measured: normalized growth

O=C(OCc1ccccc1)c1ccccc1
inactive: locus YAL021C, strain ccr4, stronger effect = lower value 1.02 | locus YAL026C, strain drs2, stronger effect = lower value 0.93 | locus YAL030W, strain snc1, stronger effect = lower value 0.967 | locus YBL061C, strain skt5, stronger effect = lower value 0.966 | locus YBR009C, strain hhf1, stronger effect = lower value 0.954 | locus YBR021W, strain FUR4, stronger effect = lower value 1 | locus YBR023C, strain chs3, stronger effect = lower value 0.942 | locus YBR171W, strain sec66, stronger effect = lower value 0.927 | locus YBR229C, strain ROT2, stronger effect = lower value 0.994 | locus YBR231C, strain swc5, stronger effect = lower value 0.995 | locus YBR279W, strain paf1, stronger effect = lower value 0.979 | locus YCL011C, strain gbp2, stronger effect = lower value 0.978 | locus YCL016C, strain dcc1, stronger effect = lower value 0.947 | locus YCL029C, strain bik1, stronger effect = lower value 0.969 | locus YCL061C, strain MRC1, stronger effect = lower value 0.958 | locus YCL069W, strain vba3, stronger effect = lower value 0.966 | locus YCR088W, strain abp1, stronger effect = lower value 0.946 | locus YDL005C, strain med2, stronger effect = lower value 0.981 | locus YDL035C, strain GPR1, stronger effect = lower value 0.961 | locus YDL040C, strain nat1, stronger effect = lower value 0.978 | locus YDL074C, strain BRE1, stronger effect = lower value 0.95 | locus YDL101C, strain DUN1, stronger effect = lower value 0.939 | locus YDL134C, strain PPH21, stronger effect = lower value 0.926 | locus YDL185W, strain tfp1, stronger effect = lower value 0.986 | locus YDL192W, strain arf1, stronger effect = lower value 0.973 | locus YDR001C, strain nth1, stronger effect = lower value 0.943 | locus YDR069C, strain doa4, stronger effect = lower value 1.01 | locus YDR101C, strain arx1, stronger effect = lower value 0.96 | locus YDR159W, strain sac3, stronger effect = lower value 0.951 | locus YDR162C, strain NBP2, stronger effect = lower value 0.941 | locus YDR195W, strain ref2 1.02 | locus YDR297W, strain sur2, stronger effect = lower value 0.961 | locus YDR318W, strain mcm21, stronger effect = lower value 0.948 | locus YDR334W, strain swr1, stronger effect = lower value 0.977 | locus YDR335W, strain msn5, stronger effect = lower value 0.95 | locus YDR388W, stronger effect = lower value 0.97 | locus YDR392W, strain spt3, stronger effect = lower value 0.764 | locus YEL003W, strain gim4, stronger effect = lower value 0.959 | locus YEL037C, strain rad23, stronger effect = lower value 0.97 | locus YEL061C, strain CIN8 (second series), stronger effect = lower value 0.925 | locus YEL061C, strain CIN8, stronger effect = lower value 0.988 | locus YER015W, strain faa2, stronger effect = lower value 0.966 | locus YER016W, strain bim1, stronger effect = lower value 0.973 | locus YER110C, stronger effect = lower value 0.975 | locus YER111C, strain swi4, stronger effect = lower value 0.957 | locus YER155C, strain BEM2, stronger effect = lower value 0.98 | locus YER167W, strain BCK2, stronger effect = lower value 0.942 | locus YFR010W, strain ubp6, stronger effect = lower value 1.01 | locus YGL078C, strain dbp3, stronger effect = lower value 0.943 | locus YGL086W, strain mad1, stronger effect = lower value 0.959 | locus YGL167C, strain pmr1, stronger effect = lower value 0.965 | locus YGL173C, strain kem1, stronger effect = lower value 0.927 | locus YGL227W, strain vid30, stronger effect = lower value 0.96 | locus YGL240W, strain doc1, stronger effect = lower value 0.968 | locus YGL248W, strain PDE1, stronger effect = lower value 0.944 | locus YGL253W, strain hxk2, stronger effect = lower value 0.972 | locus YGR135W, strain pre9, stronger effect = lower value 0.949 | locus YGR229C, strain SMI1, stronger effect = lower value 0.852 | locus YGR252W, strain gcn5, stronger effect = lower value 0.923 | locus YHR027C, strain rpn1, stronger effect = lower value 0.979 | locus YHR030C, strain SLT2, stronger effect = lower value 0.953 and 0.899 | locus YHR079C, strain IRE1 (second series), stronger effect = lower value 0.969 | locus YHR079C, strain IRE1, stronger effect = lower value 0.902 | locus YHR094C, strain hxt1, stronger effect = lower value 0.967 | locus YHR129C, strain ARP1, stronger effect = lower value 0.976 | locus YHR200W, strain rpn10, stronger effect = lower value 0.979 | locus YIL066C, strain RNR3, stronger effect = lower value 0.942 | locus YIL073C, strain SPO22, stronger effect = lower value 0.924 | locus YIL125W, strain kgd1, stronger effect = lower value 0.95 | locus YIR030C, strain dcg1, stronger effect = lower value 0.972 | locus YJL092W, strain hpr5, stronger effect = lower value 0.936 | locus YJL095W, strain BCK1 (second series), stronger effect = lower value 0.959 | locus YJL115W, strain asf1, stronger effect = lower value 0.959 | locus YJL129C, strain trk1, stronger effect = lower value 0.933 | locus YJL134W, strain LCB3, stronger effect = lower value 0.988 | locus YJL154C, strain vps35, stronger effect = lower value 0.96 | locus YJL164C, strain tpk1, stronger effect = lower value 0.922 | locus YJL166W, strain qcr8, stronger effect = lower value 0.941 | locus YJL168C, strain set2, stronger effect = lower value 0.979 | locus YJL187C, strain SWE1 (second series), stronger effect = lower value 0.973 | locus YJL187C, strain SWE1, stronger effect = lower value 0.966 | locus YJR043C, strain POL32, stronger effect = lower value 0.955 | locus YJR066W, strain TOR1, stronger effect = lower value 0.906
0.789 (active) and 0.886 (inactive): locus YJL095W, strain BCK1, stronger effect = lower value
active: locus YDR137W, strain rgp1, stronger effect = lower value 0.714 | locus YDR502C, strain sam2, stronger effect = lower value 0.918 | locus YER155C, strain BEM2 (second series), stronger effect = lower value 0.716 | locus YHR013C, strain ard1, stronger effect = lower value 1.31 [resistant] | locus YHR142W, strain chs7, stronger effect = lower value 0.828
